{"source": "PubChem BioAssay (Tox21)", "note": "Records with an inconclusive call do not appear. Where a call stands in place of a potency, no number is given. Unmarked numbers belong to inactive results. Active and inactive are the calls of the source. Calls follow the shape of the dose curve; as a rule, active = well fitted cell-killing curve with a large enough effect in the repeat runs; inconclusive = weak or mixed curves, or effect the other way; inactive = flat fitted curve, though single readings scatter. Where a SMILES comes first, the peptide text is derived from it. [ ]: non-standard residue; d: D form. pGlu = O=C1CC[C@@H](C(=O)O)N1", "data": [{"assay": "Human pregnane X receptor (PXR) small molecule agonists, qHTS cell viability counter screen (AID 1346977); also: nearly all actives have a fitted effect of over 50% in size", "conditions": "PXR-Luc HepG2 viability, CellTiter-Fluor, 24 h; series mostly up to 92.4 µM", "description": "U.S. Tox21 Program National Center for Advancing Translational Sciences [NCATS] NIH Chemical Genomics Center [NCGC] U.S. Environmental Protection Agency [EPA] National Institutes of Environmental Health Sciences [NIEHS] National Toxicology Program [NTP] U.S. Food and Drug Administration [FDA] Tox21 Assay Overview: The human pregnane X receptor (hPXR) regulates the expression of several drug metabolizing enzymes and induction of these proteins is a major mechanism for developing drug resistance in cancer. One such key enzyme catalyzing the drug metabolism is cytochrome P450 3A4 (CYP3A4). Changes in CYP3A4 expression affect drug metabolism, thereby reducing the therapeutic efficacy and altering toxicological response to a drug and which finally causes adverse drug interaction. To screen Tox21 libraries for compounds that activate hPXR-mediated CYP3A4 gene expression, PXR-Luc HepG2 cells were used. Also cytotoxicity of the compounds was tested in parallel by measuring the cell viability using CellTiter-Fluor assay system in the same wells.\nTox21 Assay Protocol Summary: PXR-Luc HepG2 cells were dispensed at 2,000 per well in 5uL of assay medium containing 5% charcoal-stripped FBS into white solid bottom 1536-well plates (Corning Life Sciences, Corning, NY) using a Multidrop Combi (Thermo Scientific, Waltham, MA) dispenser. The assay plates were incubated at 37 C and 5% CO2 for 5hr, and then 23nL of compounds dissolved in DMSO and positive control were transferred using a Pintool station (Wako, San Diego, CA). The assay plates were incubated at 37C and 5% CO2 for 24hr. For cytotoxicity read, after 23hr incubation at 37C, 1uL CellTiter-Fluor reagent (Promega Corporation, Madison, WI) was added to each well of the assay plates using Flying Reagent Dispenser (FRD, Aurora Discovery, San Diego, CA). After 1hr incubation at 37C and 5% CO2, the fluorescence signal was quantified using a ViewLux plate reader (PerkinElmer, Shelton, CT).", "values": [{"compound": "O=[N+]([O-])c1ccc(/C=N\\O)o1", "Potency": "inactive"}, {"compound": "CCCC[N+](C)(CCCC)CCCC", "Potency": "inactive"}, {"compound": "CC(CC=O)CC(C)(C)C", "note": "(stereo not given)", "Potency": "inactive"}, {"compound": "CO[C@@]1(NC(=O)CSC[C@@H](N)C(=O)O)C(=O)N2C(C(=O)O)=C(CSc3nnnn3C)CS[C@@H]21", "Potency": "inactive"}, {"compound": "Cc1ccc(-c2ncc(Cl)cc2-c2ccc(S(C)(=O)=O)cc2)cn1", "Potency": "inactive"}, {"compound": "C[N+](C)(C)CCCCCCCCCC[N+](C)(C)C", "Potency": "inactive"}, {"compound": "CC1=CC(=O)[C@H]2C[C@@H]1C2(C)C", "Potency": "inactive"}, {"compound": "Nc1ccccn1", "Potency": "inactive"}, {"compound": "C[C@@H]1CCC[C@H](C)N1", "Potency": "inactive"}, {"compound": "OCCCCCO", "Potency": "inactive"}, {"compound": "NC(CCC(=O)O)C(=O)O", "note": "(stereo not given)", "Potency": "inactive"}, {"compound": "O=CN(CCO)CCO", "Potency": "inactive"}, {"compound": "CC1OC1C1CCC2(C)OC2C1", "note": "(stereo not given)", "Potency": "inactive"}, {"compound": "CCOC(=O)C1=NOC(c2ccccc2)(c2ccccc2)C1", "Potency": "inactive"}, {"compound": "CC(C)=CCC/C(C)=C/C#N", "Potency": "inactive"}, {"compound": "CCN(C=O)CC", "Potency": "inactive"}, {"compound": "NCCCC(N)(C(=O)O)C(F)F", "note": "(stereo not given)", "Potency": "inactive"}, {"compound": "CCNC(=O)[C@@H]1CCCN1C(=O)[C@H](CCCN=C(N)N)NC(=O)[C@H](CC(C)C)NC(=O)CNC(=O)[C@H](Cc1ccc(O)cc1)NC(=O)[C@H](CO)NC(=O)[C@H](Cc1c[nH]c2ccccc12)NC(=O)[C@H](Cc1cnc[nH]1)NC(=O)[C@@H]1CCC(=O)N1", "note": "([pGlu]HWSYGLRP-NHEt)", "Potency": "inactive"}, {"compound": "Nc1ccn([C@@H]2O[C@H](CO)[C@@H](O)[C@@H]2O)c(=O)n1", "Potency": "inactive"}, {"compound": "CCOC(=O)C(=O)CCCCCCl", "Potency": "inactive"}, {"compound": "NCCCC[C@H](N[C@@H](CCc1ccccc1)C(=O)O)C(=O)N1CCC[C@H]1C(=O)O", "Potency": "inactive"}, {"compound": "O=C(O)CNC(=O)c1ccccc1", "Potency": "inactive"}, {"compound": "CCCCCCCCCCOc1cc2c(=O)c(C(=O)OCC)c[nH]c2cc1OCC", "activity change, negative = cytotoxicity": "-1.67% [at 8.39 µM]"}, {"compound": "CC(=O)N1C[C@H](O)C[C@H]1C(=O)O", "Potency": "inactive"}, {"compound": "C=CCCCCCCCCC(=O)OCC", "Potency": "inactive"}, {"compound": "C=C(C)C(=O)OCCOCCOCCOCCOC(=O)C(=C)C", "Potency": "inactive"}, {"compound": "CCCCCCC#CC(=O)OC", "Potency": "inactive"}, {"compound": "O=S(=O)(O)c1cccc2c(S(=O)(=O)O)cccc12", "Potency": "inactive"}, {"compound": "C1CCC2=NCCCN2CC1", "Potency": "inactive"}, {"compound": "O=C1CCCCCCCCCCCCCCO1", "Potency": "inactive"}, {"compound": "Clc1cc(Cl)cc(Cl)c1", "Potency": "inactive"}, {"compound": "NC(=O)Cc1cccc2ccccc12", "Potency": "inactive"}, {"compound": "C=C[Si](OC(C)=O)(OC(C)=O)OC(C)=O", "Potency": "inactive"}, {"compound": "[O-][n+]1cccc(CO)c1", "Potency": "inactive"}, {"compound": "CC(C)C(=O)OC(=O)C(C)C", "Potency": "inactive"}, {"compound": "CN(C)C(=O)Oc1ccc[n+](C)c1", "Potency": "inactive"}, {"compound": "CCOC(=O)COC(=O)c1ccccc1C(=O)OCC", "Potency": "inactive"}, {"compound": "CC(=O)Oc1cccc(C)c1", "Potency": "inactive"}, {"compound": "COc1cc(C)nc(-n2nc(C)cc2OC)n1", "Potency": "inactive"}, {"compound": "Cc1ccccc1N=C(N)N=C(N)N", "Potency": "inactive"}]}]}
